MITF inhib – inhibitors of MITF, primary screen, MITF inhibitor project, cell-based, luminescence. TRPM1 promoter luciferase, 24 h. AID 2240, 2010. 0.28% of 37,000 active. inhibition, % (test concentration not listed); in the data active means inhibition above about 85%;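 further: human melanocyte line stably carrying TRPM1 promoter luciferase reporter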
Hedgehog inh – Hedgehog pathway signaling inhibitors, primary screen, luminescence, Shh-LIGHT2 cells, Gli-luciferase | Shh-LIGHT2 Gli-luciferase reporter, 30 h | inhibition, % (concentration not given with the values) | 2.1% of 22,000 active;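 active means mean inhibition across valid replicates above about 65%, limit read from the data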;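 further: pathway switched on by Shh-conditioned medium diluted 1 in 25 in low serum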
NOMO-1 viab – NOMO-1 AML cell viability reduction, primary screen, STK33 inhibitor project, CellTiter-Glo luminescence | NOMO-1 AML viability, 72 h | inhibition, % (concentration not given with the values) | 7.5% of 37,000 active; in the data active means inhibition above about 80%
Each line names hits and unclear results; the compound was inactive in the other large screens; ! = not active in a repeat. A selection: hits, their analogues and other compounds. The true share with any hit is near 8.1%.

Cc1ccc(Cl)cc1N(CC(=O)Nc1ccc(C(N)=O)cc1)S(C)(=O)=O	none (no result: Hedgehog inh)
Clc1ccc(-c2cnc3n2CCC3)cc1Cl	NOMO-1 viab 112 (no result: Hedgehog inh)
C[C@H](CO)N1C[C@H](C)[C@H](CN(C)S(=O)(=O)c2ccc(Cl)cc2)Oc2c(NS(=O)(=O)c3ccc(F)cc3)cccc2C1=O	Hedgehog inh 70
O=C(O)c1cccc(NS(=O)(=O)c2cccc(C(=O)Nc3ccc(F)cc3)c2)c1	none (no result: Hedgehog inh)
C[C@H]1CN([C@@H](C)CO)C(=O)Cc2cc(NC(=O)Nc3ccc(C(F)(F)F)cc3)ccc2O[C@H]1CN(C)CC1CCCCC1	Hedgehog inh inconclusive, NOMO-1 viab 129.7
C[C@H](CO)N1C[C@H](C)[C@H](CN(C)Cc2ccccc2)Oc2ccc(NS(=O)(=O)c3ccc(Cl)cc3)cc2CC1=O	NOMO-1 viab inconclusive
C=C(C)C(=O)O[C@H]1[C@H]2C(=C)C(=O)O[C@@H]2C[C@@H](C)[C@@H]2O[C@@H]2C(=O)[C@](C)(O)[C@@H]1OC(=O)C(=C)C	Hedgehog inh 100, NOMO-1 viab 119
C[C@H]1CN([C@@H](C)CO)C(=O)Cc2cc(NS(=O)(=O)c3ccccc3)ccc2O[C@H]1CN(C)Cc1ccc(Cl)c(Cl)c1	NOMO-1 viab 100
C[C@H]1CN([C@@H](C)CO)C(=O)Cc2cc(NC(=O)C3CC3)ccc2O[C@H]1CN(C)Cc1ccc(C(=O)Nc2ccccc2N)cc1	NOMO-1 viab 128 (no result: Hedgehog inh)
C[C@H](CO)N1C[C@H](C)[C@@H](CN(C)Cc2ccc(Cl)c(Cl)c2)Oc2c(NS(=O)(=O)c3ccc(F)cc3)cccc2C1=O	none
Cc1ccccc1C1CC(=O)c2c(ccc3ccccc23)N1 (centres undefined)	NOMO-1 viab 140
COc1ccc(NC(=O)Nc2cccc3c2O[C@H](CN(C)C(=O)Nc2ccc(C(F)(F)F)cc2)[C@@H](C)CN([C@H](C)CO)C3=O)cc1	none
C[C@H](CO)N1C[C@H](C)[C@@H](CN(C)C(=O)Nc2ccccc2)Oc2c(NC(=O)Nc3ccc(C(F)(F)F)cc3)cccc2C1=O	none
C[C@H](CO)N1C[C@H](C)[C@H](CN(C)Cc2ccc(C(=O)Nc3ccccc3N)cc2)Oc2c(NC(=O)NC3CCCCC3)cccc2C1=O	NOMO-1 viab 120 (no result: Hedgehog inh)
CC(=O)C1C(=O)[C@@H]2[C@H]3c4c[nH]c5cccc(c45)C[C@H]3C(C)(C)N2C1=O (some centres undefined)	Hedgehog inh 77.0, NOMO-1 viab 130.9
COc1ccc2oc(-c3ccccc3)c(O)c(=O)c2c1	none
CS(=O)c1sc(C(=O)OCc2ccccc2)c2c1C(=O)CC(C)(C)C2 (centres undefined)	NOMO-1 viab 116 (no result: Hedgehog inh)
CC1OC(OC2CCC3(C)C(CCC4(C)C3CC=C3C5CC(C)(C)CCC5(C(=O)OC5OC(CO)C(OC6OCC(OC7OC(CO)C(O)C(O)C7O)C(OC7OCC(O)C(O)C7O)C6O)C(O)C5O)CCC34C)C2(C)C)C(O)C(O)C1OC1OCC(O)C(O)C1O (centres undefined)	none
O=C(COc1ccc([N+](=O)[O-])cc1)Nc1ccc2oc(-c3ccc(F)cc3)nc2c1	NOMO-1 viab inconclusive (no result: Hedgehog inh)
CCOC(=O)c1c(NC(=O)CN2C(=O)c3cccc4cccc(c34)C2=O)sc2c1CCC2	none (no result: Hedgehog inh)
C[C@@H]1CN([C@@H](C)CO)C(=O)c2cccc(NC(=O)C3CCOCC3)c2O[C@H]1CN(C)CC1CCCCC1	none
C[C@@H]1CN([C@H](C)CO)C(=O)Cc2cc(NC(=O)Nc3ccccc3)ccc2O[C@@H]1CN(C)Cc1ccc(C(=O)Nc2ccccc2N)cc1	NOMO-1 viab 108 (no result: Hedgehog inh)
C[C@@H]1CN([C@@H](C)CO)C(=O)Cc2cc(NS(=O)(=O)c3ccccc3)ccc2O[C@@H]1CN(C)Cc1ccccc1	none (no result: Hedgehog inh)
Cc1ccc(S(=O)(=O)Nc2ccc3c(c2)C(=O)N([C@H](C)CO)C[C@@H](C)[C@H](CN(C)C(=O)Nc2c(C)noc2C)O3)cc1	none
COc1ccc(Cl)cc1NC(=O)Cn1cnc2sc3c(c2c1=O)CCC(C)C3 (centres undefined)	none (no result: Hedgehog inh)
COc1cc(C2NC(=S)NC(C)=C2C(=O)Nc2ccccc2Cl)ccc1OCC#N (centres undefined)	none (no result: Hedgehog inh)
COC(=O)CNC(=O)c1cc(-c2ccccn2)nc2ccc(Cl)cc12	none (no result: Hedgehog inh)
Cc1ccc(S(=O)(=O)Nc2ccc3c(c2)CC(=O)N([C@@H](C)CO)C[C@H](C)[C@@H](CN(C)CC2CCCCC2)O3)cc1	NOMO-1 viab inconclusive
CN1C(=O)C(c2c[nH]c3ccccc23)=C(c2c[nH]c3ccccc23)C1=O	none
C[C@@H]1CN([C@@H](C)CO)C(=O)Cc2cc(NC(=O)Nc3ccc(C(F)(F)F)cc3)ccc2O[C@@H]1CN(C)C(=O)Nc1ccccc1	NOMO-1 viab 112
Cc1ccnc(N=Cc2c(C)[nH]n(-c3ccccc3)c2=O)c1	none
O=c1cc(-c2ccccc2)oc2ccccc12	none
CC(C)NC(=O)N(C)C[C@@H]1Oc2c(NC(=O)Nc3ccc(C(F)(F)F)cc3)cccc2C(=O)N([C@@H](C)CO)C[C@@H]1C	none
C[C@H]1CN([C@@H](C)CO)C(=O)c2cc(NC(=O)Nc3ccc(C(F)(F)F)cc3)ccc2O[C@@H]1CN(C)C(=O)Nc1ccc(C(F)(F)F)cc1	NOMO-1 viab 122
CCOC(=O)CNC(=O)c1cc(-c2ccccn2)nc2c(C)c(Cl)ccc12	NOMO-1 viab 96.9 (no result: Hedgehog inh)
C[C@@H]1CN([C@@H](C)CO)C(=O)Cc2cc(NC(=O)CCCN(C)C)ccc2O[C@@H]1CN(C)Cc1ccc(Oc2ccccc2)cc1	none
Cn1cnnc1S/C=C/C(=O)c1ccc(Cl)cc1	NOMO-1 viab 116
O=C(c1ccc(NS(=O)(=O)c2cccc3cccnc23)cc1)N1CCOCC1	none (no result: Hedgehog inh)
C[C@H]1CN([C@@H](C)CO)C(=O)c2cc(NC(=O)Nc3ccc4c(c3)OCO4)ccc2O[C@@H]1CN(C)Cc1ccc(Cl)c(Cl)c1	none (no result: Hedgehog inh)
COc1ccc(C(c2ccc3cccnc3c2O)N2CCOCC2)cc1 (centres undefined)	Hedgehog inh 68, NOMO-1 viab 118
CCC(=O)Nc1ccc(OCc2nc3ccccc3s2)cc1	none (no result: Hedgehog inh)
C[C@H]1CN([C@@H](C)CO)C(=O)c2cccc(NC(=O)CCCCCC(=O)Nc3ccccc3N)c2O[C@@H]1CN(C)Cc1ccc(-c2ccccc2)cc1	NOMO-1 viab 134.4 (no result: Hedgehog inh)
Cc1ccc(S(=O)(=O)NCCSc2ncc(-c3ccc([N+](=O)[O-])cc3)[nH]2)cc1	none (no result: Hedgehog inh)
Cc1nn(Cc2cccc(C(=O)Nc3ccc(S(=O)(=O)N4CCCCC4)cc3)c2)c(C)c1Cl	none (no result: Hedgehog inh)
COc1ccc(-c2nnc(SCC(=O)c3ccc(Cl)cc3)n2-c2ccc(C)cc2)cc1OC	none (no result: Hedgehog inh)
Cc1ccc(S(=O)(=O)N(C)C[C@@H]2Oc3ccc(NC(=O)Nc4ccc5c(c4)OCO5)cc3CC(=O)N([C@@H](C)CO)C[C@@H]2C)cc1	NOMO-1 viab 108
C=C1CC/C=C(/COC(C)=O)C(=O)C[C@@H]2[C@@H]1CC2(C)C	none (no result: MITF inhib, NOMO-1 viab)
C[C@H](CO)N1C[C@H](C)[C@H](CN(C)C(=O)Nc2ccc(C(F)(F)F)cc2)Oc2c(NC(=O)Nc3cccc4ccccc34)cccc2C1=O	NOMO-1 viab 101.7

Compound activity from PubChem BioAssay.
